From the supplement of paper PMC13172266
Counter-ions that a name gives are not always drawn.

How the values were obtained:
Assay in all cases: cell proliferation relative to vehicle (% of vehicle); higher = less growth inhibition
Conditions in all cases: 72 h
[1] = tested on: U2932 TK216-resistant clone 2
In short: (§1)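 Each of 348 targeted inhibitors was tested at 500 nM or 50 nM for 72 h on U2932 cells, both parental and two clones resistant to an ETS-targeting agent. Readout was by MTT with absorbance read on a Cytation 3. Proliferation appears as percent of proliferating cells relative to vehicle (DMSO).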

[2] = tested on: U2932 TK216-resistant clone 3
In short: as §1

[3] = tested on: U2932 parental
In short: as §1

Structure (SMILES)	cell proliferation ([1]; 50 nM)	cell proliferation ([1]; 500 nM)	cell proliferation ([2]; 50 nM)	cell proliferation ([2]; 500 nM)	cell proliferation ([3]; 50 nM)	cell proliferation ([3]; 500 nM)
Cc1ccc2c(=O)c3cccc(CC(=O)O)c3oc2c1C [DMXAA (Vadimezan)]	110	99.3	101	95.3	101	99.2
NC(=O)c1ncn([C@@H]2O[C@H](CO)[C@@H](O)[C@H]2O)c1O [Mizoribine]	104	108	100	99.7	104	102
Cc1cnc(Nc2ccc(N3CCN(C)CC3)cc2)nc1Nc1cccc(S(=O)(=O)NC(C)(C)C)c1	95.6	70.3	90	65.2	89.4	79.5
CN(Cc1cnc2nc(N)nc(N)c2n1)c1ccc(C(=O)N[C@@H](CCC(=O)O)C(=O)O)cc1 [Methotrexate]	102	37.1	102	67.8	99.4	29.9
Cc1c(CN2CCN(C(=O)[C@H](C)O)CC2)sc2c(N3CCOCC3)nc(-c3cnc(N)nc3)nc12	79.4	32	82.1	40.6	85	33.4
CC(C)c1cc(-c2n[nH]c(=O)n2-c2ccc3c(ccn3C)c2)c(O)cc1O [Ganetespib (STA-9090)]	6.02	4.07	23.7	19.8	4.55	5.59
COc1cc([C@@H]2c3cc4c(cc3[C@@H](O[C@@H]3O[C@@H]5CO[C@@H](c6cccs6)O[C@H]5[C@H](O)[C@H]3O)[C@H]3COC(=O)[C@H]23)OCO4)cc(OC)c1O [Teniposide]	59	8.54	83	19.8	67.7	16.8
CS(=O)(=O)c1cccc(CNc2nc(Nc3ccc4c(c3)CCC(=O)N4)ncc2C(F)(F)F)c1	110	101	103	98.3	90.5	82.6
O=C(/C=C/c1cccc(S(=O)(=O)Nc2ccccc2)c1)NO [Belinostat (PXD101)]	104	48.6	98.1	67.6	90.1	41.8
CC[C@H](CO)Nc1nc(NCc2ccccc2)c2ncn(C(C)C)c2n1 [Roscovitine (Seliciclib,CYC202)]	105	102	107	107	99.6	106
O=C(/C=C/c1ccc2ccccc2n1)c1ccncc1	99.7	83.1	102	88.3	98.2	89.1
CN1CCN(Cc2ccc(-c3cnc4[nH]cc(-c5ccc6[nH]ccc6c5)c4c3)cc2)CC1	96.6	91.2	97.2	85.4	92.5	101
CCOc1cc(C(=O)N2CCC(N3CCN(C)CC3)CC2)ccc1Nc1ncc2c(n1)N(C1CCCC1)c1ccccc1C(=O)N2C	95	74.3	95.4	65.4	94.8	75.5
Cc1cc(N2CCOCC2)cc2[nH]c(-c3c(NC[C@@H](O)c4cccc(Cl)c4)cc[nH]c3=O)nc12	110	96	100	92.8	102	100
NC(=O)NO [Hydroxyurea]	103	94.7	102	103	92.2	97.8
O=C(/C=C\n1cnc(-c2cc(C(F)(F)F)cc(C(F)(F)F)c2)n1)NNc1cnccn1	87.7	36.3	58.9	57.6	82.9	44.1
CNc1nc(Nc2cn(C(C)(C)C#N)nc2C)ncc1C(F)(F)F	101	96.4	101	95.2	100	98.2
CN1CCN(c2ccc3nc(-c4c(N)c5c(F)cccc5[nH]c4=O)[nH]c3c2)CC1 [Dovitinib (TKI-258, CHIR-258)]	103	83.9	95.7	83.3	95.1	96.9
CC/C(=C(\c1ccccc1)c1ccc(OCCN(C)C)cc1)c1ccccc1 [Tamoxifen Citrate]	98.9	89.7	89	86.3	82.1	79.1
CCOc1ccc(Cc2cc([C@@H]3O[C@H](CO)[C@@H](O)[C@H](O)[C@H]3O)ccc2Cl)cc1 [Dapagliflozin]	103	103	101	107	103	96.2
COC(=O)Nc1ccc(-c2nc(N3CCOCC3)c3cnn(C4CCN(C(=O)OC)CC4)c3n2)cc1	107	55.1	101	56.4	101	46.9
O=c1cc(N2CCOCC2)oc2c(-c3ccccc3)cccc12	110	102	100	97.3	105	105
Cc1ccc(S(=O)(=O)/C=C/C#N)cc1	107	113	109	104	102	102
CC(C=CC(=O)NO)=CC(C)C(=O)c1ccc(N(C)C)cc1 (stereo not given) [Trichostatin A (TSA)]	68.3	8.5	74.5	4.96	67.2	2.14
Cc1nc(C(=O)NCC(=O)O)c(O)c2ccc(Oc3ccccc3)cc12	102	98.6	104	98.5	98.3	95.4
